FLuc counter: firefly luciferase modulation, counter-screen for miR-21 project | purified FLuc, Km substrates, luminescence inhibition | Potency, µM (top dose mostly 57.5 µM), for inactives: at the highest dose activity change, negative = inhibition, hits mostly inhibitors | hit rate 6.9% among 360,000 | AID 588342;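 further: plate controls were vehicle for no effect and reference inhibitor for full effect; nearly all actives have a fitted effect of over 55% in size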
Target sequence (P08659 whole entry, looked up): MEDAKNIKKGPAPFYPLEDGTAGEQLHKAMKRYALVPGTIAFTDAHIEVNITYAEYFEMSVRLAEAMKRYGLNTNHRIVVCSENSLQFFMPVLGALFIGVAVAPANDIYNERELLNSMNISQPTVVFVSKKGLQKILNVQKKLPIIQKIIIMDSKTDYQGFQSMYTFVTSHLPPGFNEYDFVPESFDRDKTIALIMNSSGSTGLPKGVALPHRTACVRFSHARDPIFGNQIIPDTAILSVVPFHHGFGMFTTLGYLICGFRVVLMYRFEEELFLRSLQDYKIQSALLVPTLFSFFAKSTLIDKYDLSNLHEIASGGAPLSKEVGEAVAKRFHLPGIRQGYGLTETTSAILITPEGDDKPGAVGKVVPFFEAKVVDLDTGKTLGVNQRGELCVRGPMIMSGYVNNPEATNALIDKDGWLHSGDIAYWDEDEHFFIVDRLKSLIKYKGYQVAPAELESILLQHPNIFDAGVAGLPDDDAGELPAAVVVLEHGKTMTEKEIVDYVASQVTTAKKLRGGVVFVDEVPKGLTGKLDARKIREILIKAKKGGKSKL
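Purified P. pyralis luciferase, 10 nM final, with Km-level 10 uM D-luciferin and 10 uM ATP in 50 mM Tris acetate pH 7.5, 10 mM Mg acetate, 0.01% Tween-20, 0.05% BSA; 6-point qHTS titration about 60 µM downward; luminescence read.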
NPC1 promoter act: activates the NPC1 promoter; Huh7 NPC1 promoter luciferase reporter, 24 h; Potency, µM (top dose mostly 9.22 µM), inactives show top-dose activation, most hits filed as activators; hit rate 2.4% among 320,000; AID 485313; further: % of control where 0% means no effect; nearly all actives have a fitted effect of over 60% in size
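Readout is luciferase luminescence, reflecting NPC1 promoter activation in stably transfected Huh7 cells after 24 h compound exposure at 37 °C in reduced-serum medium with 10% FBS.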
uPA surface inh: cell surface uPA generation inhibition | cell surface uPA generation assay, qHTS | Potency, µM (series often up to 38.3 µM), without a hit: top-dose activity change, negative = inhibition, usual class: inhibitors | hit rate 0.31% among 330,000; active means well fitted inhibition curve with a large enough effect; inconclusive means small, poorly fitted or top-dose-only effect; inactive means no such curve, though single readings can be large or run the other way; tested in mouse RAW 264.7 cells; further: on the % scale 0 is the no-effect control and ±100 the full control effect; nearly all actives have a fitted effect of over 55% in size
Rab9 prom act: activates the Rab9 promoter | Huh7 Rab9 promoter-luciferase reporter, luminescence, 24 h | AID 485297 | hit rate 2.8% among 320,000 | Potency, µM (series often up to 9.22 µM), without a hit: top-dose activation, negative = inhibition, hits mostly activators; further: % of control where 0% means no effect; nearly all actives have a fitted effect of over 60% in size
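Huh7 cells stably carrying a Rab9 promoter-luciferase reporter, 1500 cells per well in OP-MEM I with 10% FBS, treated with compound 24 hours at 37C. Luciferase activity read by luminescence after 10 minutes with Amplite reagent.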
ELG1 genotoxic: inducers of genotoxicity in HEK293T ELG1-luciferase cells. Potency, µM (highest dose often 46 µM), inactives show at the highest dose activity change, positive = activation, actives largely listed as activators. hit rate 1.3% among 330,000. HEK293T ELG1-luciferase reporter, luminescence, 16 h; further: % of control where 0% means no effect; nearly all actives have a fitted effect of over 60% in size
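Reporter readout depends on ELG1 protein level, which increases with genetic stress. After 16 hr compound exposure at 37 °C, luciferase activity was quantified using ONE-Glo.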
SMN2 splice enh: enhancers of SMN2 splice variant expression; AID 1458; HEK293 SMN2-luciferase splicing reporter, luminescence, 30-36 h; Potency, µM (series often up to 46.1 µM), for inactives: at the highest dose activity change, positive = activation, actives largely listed as activators; hit rate 2.8% among 210,000; further: % of control where 0% means no effect; nearly all actives have a fitted effect of over 55% in size
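qHTS luciferase splicing reporter: luminescence rises when SMN2 exon 7 is included in transfected HEK293 cells. Compound exposure lasted 30-36 h at 37C, with 4.5 mM final sodium butyrate as control, followed by a ONE-Glo read.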
* hit, by the source's call; ? = inconclusive; . = not tested or not shown; [ ] = remark or other dose. Hits are enriched below; roughly 7.3% of the tested compounds scored in any of these assays. Unless noted, the call rests on the fitted dose curve; in most records, active means well fitted curve in the direction sought with a large enough effect; inconclusive means small, poorly fitted or top-dose-only effect, or another doubt; inactive means no such curve, though single readings can be large; an effect the other way counts as inactive or inconclusive. Potency means the concentration at half of the fitted maximal effect.

SMILES	FLuc counter	NPC1 promoter act	uPA surface inh	Rab9 prom act	ELG1 genotoxic	SMN2 splice enh
COc1ccc2nc(NC(=O)CSc3nnc(C)n3N)sc2c1	3µM*	1.6µM*	?	0.5µM*	7.3µM*	.
N#C/C(=C\c1ccc(OC(=O)c2cccs2)cc1)c1nc2ccccc2[nH]1	?	18%	-4%	17%	?	11µM*
Cc1cc(C)c2nc(N3CCCC(C(=O)NCc4cccc(Cl)c4)C3)sc2c1 (centres undefined)	?	.	.	.	.	15%
COc1ccc(/C(C)=N/Nc2nc3ccccc3nc2C)cc1OC	3µM*	20%	-18%	3%	1%	.
CCN(c1ccc(NC(=O)COC(=O)c2cc3ccccc3oc2=O)cc1)C(C)C	?	-11%	2%	-2%	-1%	-4%
Clc1ccc2c(c1)-c1c(cnc3cc(-c4ccccc4)nn13)CO2	-3%	.	.	.	.	2%
COc1cccc2c1cc1c(=O)n(CC(=O)NCc3ccc(C)o3)nc(C)n12	2%	.	.	.	.	-2%
CCOC(=O)CNC(=O)CCc1nnc2ccc(N3CCC(C)CC3)nn12	1%	2%	-2%	-6%	0%	.
COc1ccc(OCCCn2c(=O)oc3ccc(C)cc32)cc1	-10%	.	.	.	.	?
Cc1cccc(NC(=O)c2cnc3ccccn3c2=O)c1	0.67µM*	0.63µM*	?	0.32µM*	0.41µM*	0.71µM*
O=C(NCc1ccccc1)c1c2c(nc3ccccc13)C(=O)N(C1CCCCC1)C2	0%	.	.	.	.	.
CCc1nnc(NC(=O)c2ccc(Br)c(S(=O)(=O)N3CCOCC3)c2)s1	-14%	-2%	0%	-3%	-6%	.
CCCCC[C@H](O)/C=C/[C@H]1[C@H](O)CC(O)[C@@H]1C/C=C\CCCC(=O)O (some centres undefined)	.	.	.	.	.	0%
C/C(=N\Nc1ccccn1)c1ccc(OC(F)F)cc1	15µM*	10%	-6%	26%	?	21%
COc1ccc(-n2nc3cc(C)c(NC(=O)c4cccnc4)cc3n2)cc1	1.1µM*	?	6%	?	?	28%
COC(=O)c1ccc(-c2ccc(Cl)cc2)nc1C	1.3µM*	1.6µM*	-1%	1.4µM*	8.2µM*	5µM*
Cc1ccc(-c2nnc(Sc3nc4ccccc4o3)c3ccccc23)cc1	?	-4%	4%	?	-10%	-27%
CCc1ccc(N=C2NC(=O)/C(=C/c3ccc(OCC(=O)O)cc3)S2)cc1	6µM*	2%	?	-11%	-1%	.
CCc1ccc(NC(=S)N2CCCC(C(F)(F)F)C2)cc1 (centres undefined)	15µM*	1%	2%	2%	4%	-12%
Cc1cc2nc(N(Cc3cccnc3)C(=O)c3ccc(Cl)s3)sc2cc1C	0%	.	.	.	.	.
N/C(=N\c1nc2ccccc2o1)NC(=O)c1cccc(Br)c1	1%	4%	6%	-7%	3%	.
CC(=O)c1ccc(NC(=O)Nc2ccc3c(c2)N(C)C(=O)CS3)cc1	24µM*	0%	-9%	16%	-13%	-20%
O=C(COC(=O)c1cnccn1)c1ccc(Br)cc1	15µM*	2%	0%	0%	14%	-12%
CCC1=NN(C(=O)c2ccc(Cl)cc2)C(O)(c2ccccc2)C1 (centres undefined)	-3%	-1%	4%	1%	-4%	.
Cc1cc(Cl)ccc1C(=O)C1CCCN(C(=O)CN2CCOC2=O)C1 (centres undefined)	-1%	2%	-5%	-3%	1%	.
SMILES	FLuc counter	NPC1 promoter act	uPA surface inh	Rab9 prom act	ELG1 genotoxic	SMN2 splice enh
Cc1ccc(C(=O)c2c(N)c(-c3nc(-c4ccc5c(c4)OCO5)cs3)c3ccccn23)cc1C	0%	.	.	.	.	-4%
COC(=O)c1ccc(Cn2nnc3ccccc32)cc1	4%	-2%	-2%	-2%	0%	.
O=C(COc1ccc(Cl)cc1Cl)NC(=S)Nc1ccccc1C(=O)O	6.7µM*	5%	.	12%	4%	.
Cc1cccnc1NC(=O)Cn1nc(-c2ccccc2)oc1=S	-7%	3.2µM*	-13%	1.3µM*	?	3.2µM*
O=C(O)c1ccc(N=Nc2c(O)ccc3ncccc23)cc1	1.7µM*	-20%	?	-30%	-4%	.
O=C(Nc1nc2c(s1)CCCC2)c1ccc(Br)o1	1.5µM*	2.2µM*	-12%	1.3µM*	12µM*	11µM*
CCCc1noc(-c2ccc(N3CCCCC3)c([N+](=O)[O-])c2)n1	4%	.	.	.	.	.
COc1ccccc1OCCCC(=O)Nc1nccs1	12µM*	?	-12%	2.2µM*	?	.
O=C(NNC(=O)c1cc(Br)ccc1O)c1csc(N2CCOCC2)n1	.	-2%	1%	-17%	-6%	.
Oc1ccc(-c2cn3ccccc3n2)cc1	5.4µM*	2.2µM*	4µM*	2.8µM*	?	.
Cc1ccc2c(COC(=O)c3n[nH]c4ccccc34)cc(=O)oc2c1	5.4µM*	?	0%	12%	4.6µM*	.
COc1cccc(-c2cn3nc4c(nc3n2)CCCC4)c1	0.76µM*	0.63µM*	-14%	0.71µM*	?	1.6µM*
CCCCN1C(=O)C(NC(=O)c2ccc(C(C)(C)C)cc2)(C(F)(F)F)C(C(=O)OC)=C1C (centres undefined)	-10%	.	.	.	.	-7%
CC(=O)Nc1cccc(-c2cn3ccccc3n2)c1	19µM*	16%	-5%	27%	13%	?
COc1cccc(-c2nc(-c3ccc(Br)o3)no2)c1	0.67µM*	0.89µM*	0%	0.56µM*	?	.
COc1c(C(=O)Nc2nccs2)ccc2ccccc12	3µM*	1.8µM*	?	?	?	.
COc1ccc2c(c1)CC/C(=C\C=C\c1ccccc1OC)C2=O	2.1µM*	?	-4%	?	9%	11µM*
Cc1ccc(C2C3=C(CC(C)(C)CC3=O)N(CCN3CCOCC3)C3=C2C(=O)CC(C)(C)C3)cc1	-9%	-3%	-7%	3.5µM*	-2%	-8%
Cc1ccc(OCc2cc(C(=O)N(C)CCc3ccccn3)no2)cc1C	13µM*	?	2%	3.5µM*	10%[9.26 µM]	.
O=C(OCC#CCNc1nnc(-c2cccc3ccccc23)o1)c1cccs1	3%	-2%	.	2%	.	.
CCOc1ccc(C(=O)COC(=O)c2cc(=O)[nH]c3ccccc23)cc1	1.3µM*	-1%	-1%	2%	1%	.
CCc1nnc2c(NCc3ccc(F)cc3)nc3ccccc3n12	-7%	.	.	.	.	5%
COc1cc(/C=N/c2oc(C)c(C)c2C#N)cc(Br)c1O	15µM*	-1%	-6%	-3%	0%	.

Screens as filed in PubChem BioAssay.
